# According to the supplement of paper PMC4166925:
# ± gives the standard deviation of the averaged measurements. In all, about 33,000 sequences were measured (“E-score (dimensionless, -0.5 to 0.5)”: median about -0.046, highest 2% from about 0.36 on). Only a selection was taken, and the highest values are over-represented in it overall.
# Test system: T1, SpTbr T-box DNA-binding domain (GST fusion)
# T1 sequence: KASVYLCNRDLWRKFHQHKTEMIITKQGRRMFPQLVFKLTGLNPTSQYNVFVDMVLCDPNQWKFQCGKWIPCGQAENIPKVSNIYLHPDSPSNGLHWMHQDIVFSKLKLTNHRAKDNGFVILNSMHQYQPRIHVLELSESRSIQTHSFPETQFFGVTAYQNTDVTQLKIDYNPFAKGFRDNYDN
# Assay: PBM E-score of 8-mer (E-score (dimensionless, -0.5 to 0.5)); Tbr is Tbrain of the sea star Patiria miniata (Pm) or the sea urchin Strongylocentrotus purpuratus (Sp); higher = stronger binding preference
# Settings: the construct has about 5 more residues each side
# Protocol: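 Universal protein-binding microarray (Agilent AMADID 016060, 60-bp probes with a 35-bp variable region) incubated with 200 nM GST-fused Strongylocentrotus purpuratus Tbr T-box DNA-binding domain (residues 362-554) in PBS pH 7.5. Scored for every ungapped 8-mer (given with its reverse complement) as E-score (range -0.5 to 0.5; >0.45 counts as bound) and Z-score of median probe intensity. Two replicate arrays (datasets 1 and 2).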
# 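Further: protein at 200 nM in PBS on universal double-stranded arrays.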
row,Sequence,PBM E-score of 8-mer
1,AGGGTGAG,0.216 ± 0.048
2,GTGACAAC,0.4467 ± 0.0025
3,AACTAGGG,0.0057 ± 0.046
4,AGAGTTTC,-0.243 ± 0.052
5,GGGTGTAC,-0.0335 ± 0.078
6,CTATAGAG,-0.282 ± 0.072
7,AACCTCTA,-0.187 ± 0.065
8,GGTGTGAC,0.4822 ± 0.0041
9,GTGTGTAA,0.27 ± 0.0036
10,ACTGTTAT,0.152 ± 0.032
11,GCTTCGCA,0.358 ± 0.017
12,CACCTACG,0.373 ± 0.0055
13,CAAGGTGG,0.311 ± 0.015
14,GGTGTTTA,0.386 ± 0.015
15,ATTTGCAC,0.239 ± 0.043
16,CCAGCGCG,0.0431 ± 0.073
17,AACTTCAG,-0.23 ± 0.022
18,ACTGACAC,0.349 ± 0.011
19,ATCTGGCG,0.0377 ± 0.0091
20,GCGTGTAA,0.0697 ± 0.022
21,ACTTCACG,0.312 ± 0.018
22,AAGTTTAT,-0.141 ± 0.074
23,GGTGCCAA,0.447 ± 0.0064
24,ACGTGTAG,0.133 ± 0.068
25,GCCTCCGA,-0.0614 ± 0.071

row,Sequence,PBM E-score of 8-mer
1,GAGTTAGC,0.0856 ± 0.074
2,AGGCTAAT,-0.255 ± 0.1
3,CAAGCTAC,-0.147 ± 0.014
4,GATATAGC,0.118 ± 0.023
5,GACCTCTA,-0.234 ± 0.033
6,ATTCAAGG,-0.262 ± 0.017
7,ATGCCTGC,-0.295 ± 0.061
8,AGTTGTCA,0.393 ± 0.016
9,CCGAAATC,-0.048 ± 0.0049
10,CACACTTC,0.4456 ± 0.0039
11,CTGTGTGA,0.341 ± 0.0081
12,CACCTAAG,0.383 ± 0.019
13,ACGATCTC,0.0369 ± 0.034
14,CCACATTC,0.14 ± 0.06
15,GCGCTACC,0.295 ± 0.0067
16,GATGCGCA,0.014 ± 0.028
17,AACAACAC,0.373 ± 0.013
18,TACACTCA,0.137 ± 0.013
19,GATTCACA,0.392 ± 0.0093
20,CATGCGAG,0.106 ± 0.012
21,GGAGGTCA,0.0169 ± 0.067
22,ACGCGTGA,0.407 ± 0.0058
23,CAGGTGCG,0.454 ± 0.01
24,ATCCTGTA,-0.104 ± 0.036
25,CGACACGA,0.174 ± 0.041

row,Sequence,PBM E-score of 8-mer
1,CCCCTAAG,-0.17 ± 0.067
2,GCATTCTA,-0.293 ± 0.06
3,CTTAACAC,0.429 ± 0.017
4,AAGTGTGG,0.417 ± 0.013
5,GACACCCC,0.405 ± 0.026
6,CAAGGAAC,-0.142 ± 0.03
7,ATGCAGAG,-0.18 ± 0.023
8,ACAGCTTC,0.208 ± 0.017
9,GGTGCGAC,0.452 ± 0.0081
10,AGCGCGAA,0.405 ± 0.019
11,GGTGTCGA,0.453 ± 0.015
12,GCTAGAAC,0.0971 ± 0.024
13,AGCACCCG,0.257 ± 0.011
14,AGACAACG,-0.0213 ± 0.033
15,ACACCTTA,0.46892 ± 0.00038
16,CGTCACAA,0.244 ± 0.0062
17,AGTGTTAC,0.3741 ± 0.0036
18,ATGTGCGG,0.0899 ± 0.0075
19,AACACTCC,0.283 ± 0.039
20,GGTCACAA,0.2073 ± 0.00096
21,CGTGCTAA,0.349 ± 0.0041
22,AGTGTTTA,0.245 ± 0.062
23,ATGATGAA,-0.154 ± 0.044
24,ACACCTCT,0.479 ± 0.0083
25,AGCACTGA,0.0628 ± 0.0091

row,Sequence,PBM E-score of 8-mer
1,CTGGCACC,0.367 ± 0.018
2,AGGGGTGG,0.147 ± 0.069
3,AGTCCTGG,-0.262 ± 0.021
4,ATCGCACA,0.366 ± 0.0063
5,AACCCCTG,-0.108 ± 0.043
6,GGATTGGA,-0.187 ± 0.026
7,AACACCTC,0.481 ± 0.0063
8,AAGGGTGG,0.146 ± 0.028
9,AAACACCC,0.1718 ± 0.0003
10,CCGTTAGG,0.0143 ± 0.029
11,CAGGTGTA,0.358 ± 0.0037
12,CGAGGTCC,-0.207 ± 0.017
13,ACGGTGTA,0.137 ± 0.026
14,ATTAACAC,0.45 ± 0.015
15,GTGTCAGA,0.387 ± 0.023
16,AAGCGTTG,0.192 ± 0.056
17,AAAGGTCC,0.0265 ± 0.0014
18,GATAACGC,0.288 ± 0.011
19,TAGGGCGA,-0.00769 ± 0.086
20,ATCACCCG,0.12 ± 0.057
21,GCCGACCC,-0.201 ± 0.12
22,AGTTGTCG,0.293 ± 0.033
23,ACACCTTC,0.4746 ± 0.0017
24,AACAGAGT,-0.0053 ± 0.1
25,AGAGTGTA,0.0671 ± 0.0042

row,Sequence,PBM E-score of 8-mer
1,GCAATGCC,-0.174 ± 0.032
2,ATGCGATA,0.0476 ± 0.028
3,AATCAGTC,-0.0936 ± 0.015
4,GAAATGGA,-0.101 ± 0.0095
5,ACACCCCC,0.363 ± 0.015
6,CTAATGCA,0.038 ± 0.071
7,ATCAGTGG,-0.149 ± 0.015
8,TAAGGTGA,0.331 ± 0.021
9,AGGTGTAC,0.294 ± 0.0088
10,CAGATAGA,-0.131 ± 0.025
11,ACTCGCTC,-0.0581 ± 0.083
12,CCGCAGAC,-0.143 ± 0.042
13,ACCTTAGA,0.0853 ± 0.026
14,GGGTGACC,-0.0352 ± 0.046
15,AAAGGTGC,0.414 ± 0.01
16,CTGTTAAA,0.231 ± 0.041
17,CGAAATCG,0.2456 ± 0.0015
18,CGATACCC,-0.00698 ± 0.068
19,GACAACAA,0.215 ± 0.015
20,GAGGTGCA,0.338 ± 0.032
21,ACCTCCCT,0.00833 ± 0.034
22,ACAGTGTG,0.338 ± 0.011
23,AAGGTGAT,0.384 ± 0.023
24,CACCACCA,0.145 ± 0.0054
25,GCGCGAAC,0.439 ± 0.018

row,Sequence,PBM E-score of 8-mer
1,AAAGTGAA,-0.017 ± 0.029
2,GAGCCTGC,-0.0257 ± 0.039
3,AATCTCTA,-0.14 ± 0.0019
4,AACCTCAA,-0.158 ± 0.018
5,GTTCACAA,0.376 ± 0.02
6,GCACCTCA,0.343 ± 0.02
7,ACGAACCG,0.192 ± 0.063
8,ACCTGGTA,-0.0333 ± 0.028
9,AGACCTCT,-0.281 ± 0.035
10,ATGTGTGC,0.299 ± 0.0091
11,AGACCTGA,-0.094 ± 0.0078
12,ACACATCT,0.31 ± 0.029
13,ACACTTGA,0.347 ± 0.0096
14,GTGCGAAC,0.4783 ± 0.00073
15,ACAGGTTA,0.257 ± 0.043
16,GATTCACC,-0.0546 ± 0.0018
17,AGGAGGGG,0.0237 ± 0.0028
18,CATCGACA,0.222 ± 0.013
19,GTGATCAC,0.366 ± 0.022
20,AGGTGCCG,0.421 ± 0.0055
21,CGTTCGTA,-0.134 ± 0.018
22,CGGGTGTC,0.3608 ± 0.0021
23,GGTGAAAC,-0.0179 ± 0.017
24,TCCGTGAA,0.16 ± 0.012
25,GATCGCGC,0.352 ± 0.025

row,Sequence,PBM E-score of 8-mer
1,CGCGCGCC,0.173 ± 0.064
2,GCCTGCAA,-0.0777 ± 0.016
3,CGTTGACC,0.0141 ± 0.0079
4,AAATGTGT,0.435 ± 0.0081
5,CCTGTTAA,0.168 ± 0.067
6,AGATCTTC,0.0938 ± 0.043
7,AGGTCAAT,-0.202 ± 0.093
8,TGTCAACA,0.4051 ± 0.0019
9,GCAACACA,0.267 ± 0.014
10,ATGGTCCG,-0.11 ± 0.029
11,CCCTATCA,0.0101 ± 0.042
12,GTGTGAGA,0.4699 ± 0.0024
13,CCATAAGG,-0.0717 ± 0.0012
14,ATTGACAG,0.102 ± 0.07
15,GGTAGACA,-0.025 ± 0.028
16,ATCGGCTG,0.0647 ± 0.039
17,CACCTTAA,0.387 ± 0.004
18,AGGTAGCG,0.143 ± 0.04
19,CGCGCGAC,0.284 ± 0.015
20,CGGTGTCC,-0.0339 ± 0.0071
21,ACGAGTAT,-0.0491 ± 0.014
22,AGTTGACG,0.226 ± 0.0068
23,CGCTTCAC,0.235 ± 0.042
24,ATGGTGCG,0.206 ± 0.037
25,CGCTTGAC,0.136 ± 0.0033

row,Sequence,PBM E-score of 8-mer
1,GGCGCGCA,0.153 ± 0.047
2,AGGCGTGC,0.236 ± 0.052
3,AATCACAC,0.457 ± 0.011
4,CGACACCA,0.387 ± 0.014
5,GCGTCAAC,0.3857 ± 0.0035
6,AACTATAT,-0.0107 ± 0.13
7,ACTCTCTC,0.0136 ± 0.068
8,ACTTTCGC,0.328 ± 0.038
9,GACACACC,0.321 ± 0.016
10,CAGCGCAA,-0.0911 ± 0.0026
11,AACCTAGG,-0.0376 ± 0.091
12,GGTTGCGA,0.266 ± 0.015
13,CCGCGAAA,0.32 ± 0.025
14,GAGTGTAC,-0.0659 ± 0.019
15,AGGCGACG,0.301 ± 0.066
16,AGTTAGAT,-0.191 ± 0.0088
17,AATGTTAA,-0.0502 ± 0.052
18,ACTTAATG,-0.1 ± 0.055
19,AGCGGTGC,-0.00638 ± 0.018
20,GGACACAC,0.0866 ± 0.0081
21,AGGGTGTG,0.449 ± 0.011
22,ATGTGAGG,0.28 ± 0.041
23,AAAGTGCG,0.337 ± 0.006
24,AATGTGTC,0.413 ± 0.012
25,CAGAGTCG,0.144 ± 0.077

row,Sequence,PBM E-score of 8-mer
1,GGTGCAAC,0.176 ± 0.012
2,GCGCTAAA,0.338 ± 0.014
3,CCAGCGGA,-0.0913 ± 0.043
4,AATAGCCC,-0.194 ± 0.016
5,GCGTTAAC,0.374 ± 0.011
6,TGAGCCAA,-0.229 ± 0.019
7,ATCGCGAG,0.255 ± 0.0054
8,GCGAACGA,0.283 ± 0.035
9,GGCCACAC,0.3886 ± 0.00083
10,AGTAGGTG,0.3972 ± 0.0024
11,GCCGTGAA,0.354 ± 0.018
12,CCGGACGA,-0.223 ± 0.017
13,GCTTGCTA,-0.156 ± 0.02
14,GTCACAAA,0.125 ± 0.032
15,AGTAGCCC,-0.239 ± 0.026
16,ATCGTGAG,0.208 ± 0.0056
17,CCTTTGAG,-0.17 ± 0.018
18,CTGCCAAA,0.0249 ± 0.15
19,ATTAGCAA,-0.0446 ± 0.11
20,ACTCGCAC,0.394 ± 0.035
21,CCCTTACG,-0.0777 ± 0.068
22,GTTCACGA,0.275 ± 0.0011
23,ACGAGGTC,-0.114 ± 0.018
24,GCCCAAGC,-0.24 ± 0.0088
